Laboratory results published in PubChem BioAssay AID903 (National Center for Advancing Translational Sciences (NCATS), 2007).
In all, about 55,000 compounds went through this assay and about 340 (0.62%) were called active. Roughly 3% stayed inconclusive and do not appear here. Calls come from the whole dose curve; as a rule, active = well fitted cell-killing curve with a large enough effect; inconclusive = small, poorly fitted or top-dose-only effect; inactive = no such curve, though single readings can be large or run the other way. The list comes from a sample in which actives are over-represented; it also holds similar structures and randomly drawn compounds.

Assay: qHTS Screen for Compounds that Selectively Target Cancer Cells with p53 Mutations: Cytotoxicity of p53 Null Cells at the Permissive Temperature; note: nearly all actives have a fitted effect of over 55% in size;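 for activity change, negative = cytotoxicity: 0% = DMSO only and -100% = full killing by 100 µM tamoxifen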
Conditions: H1299-neo p53 null cells, ATP luminescence, 24 h, 32C; series mostly up to 46.1 µM; activity change, negative = cytotoxicity: at the top concentration
Excerpt: NIH Chemical Genomics Center [NCGC] NIH Molecular Libraries Screening Centers Network [MLSCN] MLSCN Grant: 1 X01 MH079844-01 Assay Submitter (PI): Dr. SUN, YI, University of Michigan NCGC Assay Overview: Synthetic Lethal Screen for Compounds to Kill Cancer Cells with p53 Mutation. Tumor suppressor gene p53 serves as a major cellular barrier against tumorigenesis. […] The goal of this screening is to identify small molecule probes that selectively kill cancer cells with mutations in p53. This screening was carried out using two lines of H1299 lung cancer cells. The H1299-p53 A138V line express a temperature sensitive p53 mutant (p53ts) in which the mutant p53 protein (A138V) is in the mutant confirmation when grown at 39C (the nonpermissive temperature) and in the wild type conformation when grown at 32C (the permissive temperature). A H1299-neo line (p53 null) grown at both 39C and 32C were used as counter-screens to filter out false positive associated with temperature shifting. The small molecular compounds that selectively target mutant p53-containing cancer cells were selected as candidate probes for further study. A cytotoxicity assay based on the measurement of ATP contents in cells was used in this screen. Concentration-responses of all the compounds in the library collection were determined in qHTS using the cell lines and temperature conditions as above.
NCGC Assay Protocol Summary: Both the H1299-p53A138V and H1299-neo cell lines were provided by Dr.Yi Sun, a PI at the University Michigan. The cells were maintained and cultured at 37C. The resuspended frozen cells were used to plate the cells in the 1536-well assay plates at a density of 600 cells per well in 5 ul medium. The assay plates with the cells were incubated at 37C for 16 to 30 hours before the experiments. The library compounds in DMSO solution were added to the cells in assay plates and incubated 24 hours at 39C (for mutant p53 conformation) or 32C (for normal p53 conformation as control). An ATP_lite assay kit (PerkinElmer) was used to determine the cell viability. Tomaxifen (100uM) was used as the positive control for cell killing. Data were normalized to the controls for basal activity (DMSO only) and 100% killing (100uM tamoxifen). AC50 values were determined from concentration-response data modeled with the standard Hill equation. P53 assay protocol: 1. Reagent; 5 uL H1299-p53A138V or H1299-neo cell cells/well 2. Time; overnight; 37C incubation 3. Compounds; 23 nL; 5.9 nM to 46 uM 4. Controls; 23 nL; Tamoxifen 100 uM 5. Time; 24 hr; 32C incubation 6. Reagent; 3 uL; ATP_Lite reagent 7. Time; 20 min; Room Temperature 8. Detection; Luminescence; Viewlux plate reader Keywords: p53, synthetic lethal, cancer, cell viability, cytotoxicity, H1299 cell line, luminescence, MLSMR, MLSCN, NIH Roadmap, qHTS, NCGC
Potency is the fitted concentration of half-maximal effect.

SMILES	activity change, negative = cytotoxicity	Potency
CCc1ccc(CNC(=O)C2CCN(c3nn4cc(-c5ccc(F)cc5)nc4s3)CC2)cc1	0.0691% (inactive)	
CCOC(=O)c1cc2c(=O)n3ccccc3nc2n(CCCOC)c1=NC(=O)C(C)Oc1ccccc1 (stereo unspecified)	5.37% (inactive)	
O=C(Nc1nc2c(s1)CCCC2)c1ccccc1F		6.31 µM (active)
COc1ccc(OC)c(NC(=O)Cn2c(=O)n(Cc3ccccc3)c(=O)c3ccccc32)c1	5.5% (inactive)	
COc1cc(C(=O)N2CCN(C(=O)COc3cccc(C)c3)CC2)cc(OC)c1OC	-0.0506% (inactive)	
Cc1ccc2nc(/C(C#N)=C/c3ccccc3F)[nH]c2c1	-5.46% (inactive)	
O=C(NCCc1ccccn1)c1cc(-c2ccc(Cl)cc2)nc2ccccc12	-28.2% (inactive)	
CC1CCCN(Cc2c(O)ccc3c(=O)c(Oc4ccc(C(C)(C)C)cc4)c(C(F)(F)F)oc23)C1 (stereo unspecified)	-2.32% (inactive)	
COc1ccc(-c2nc(SCC(=O)N3CCCCC3C)n[nH]2)cc1 (stereo unspecified)	-7.2% (inactive)	
Cc1ccc(NC(=S)N2CCN(c3ncccn3)CC2)cc1C	-16.9% (inactive)	
CCc1nc2ccc(C(=O)N3CCN(c4cc(Cl)ccc4C)CC3)cc2nc1CC	16.6% (inactive)	
CCOC(=O)CN1C(C(=O)c2ccccc2)=C(OC(=O)C(C)(C)C)c2ccccc2S1(=O)=O	-1.26% (inactive)	
CCOC(=O)c1c(C)[nH]c(CCC(=O)NCCCN2CCN(c3cc(C)ccc3C)CC2)c1C	9.67% (inactive)	
Brc1ccc(-c2csc(N/N=C/c3ccc4c(c3)OCO4)n2)cc1	-5.38% (inactive)	
Cc1ccc(CNC(=O)CCC(=O)N2CC(C)Sc3ccccc32)cc1 (stereo unspecified)	0.966% (inactive)	
Cc1cc(SCC(=O)NCCN2C(=O)CSC2=O)nc2ccccc12	-4.2% (inactive)	
CCc1cc2c(-c3ccccc3)cc(=O)oc2c2c1OCN(Cc1ccc(C)cc1)C2	-8.96% (inactive)	
Cc1csc2nc(COc3ccc(NC(=O)COc4ccccc4)cc3)cc(=O)n12	-5.31% (inactive)	
COc1ccc(-c2cc3ccc(OCc4nn[nH]n4)cc3oc2=O)cc1		12.6 µM (active)
CCCS(=O)(=O)Nc1cccc(-c2cn3ccsc3n2)c1	-16.5% (inactive)	
O=C(NCc1ccc(F)cc1)c1ccc(Cn2c(SCc3ccc(F)cc3)nc3cccnc32)cc1	-23.4% (inactive)	
CCC(=O)Nc1ccc(C)cc1-c1nc2ccccc2n(Cc2ccccc2)c1=O	-3.5% (inactive)	
COc1ccc(-n2ccnc(NCCc3ccc(Cl)cc3)c2=O)cc1OC	0.865% (inactive)	
Cc1ccc(C)n1-c1nnc(N2CCC(C(=O)NCc3ccccc3Cl)CC2)s1	9.93% (inactive)	
O=C(Nc1ccccc1F)c1ccccc1-c1ccccc1	-0.487% (inactive)	
CCC(C(=O)Nc1cccc(-c2nc3cccnc3s2)c1C)c1ccccc1 (stereo unspecified)	5.41% (inactive)	

SMILES	activity change, negative = cytotoxicity	Potency
CC1CCN(C(=O)Cn2c(=O)n(-c3ccc(Cl)cc3)c(=O)c3c4c(sc32)CCC4)CC1	0.896% (inactive)	
CCC(CC)c1nn2cc(-c3ccccc3)nc2s1		6.31 µM (active)
CN(C)CCCO/N=C(\c1ccccc1)c1ccncc1	3.09% (inactive)	
CCOc1ccc(NC(=O)CN2CCN(CC(=O)Nc3ccc(OC)cc3)CC2)cc1		inactive
O=C(NC1CCCC1)C(c1ccccn1)N(C(=O)c1csnn1)C1CCCC1 (stereo unspecified)	1.76% (inactive)	
COc1cccc(C(=O)NCC(=O)OCc2cc(=O)n3ccsc3n2)c1	-11.1% (inactive)	
CCC(C)NC(=O)c1ccccc1NC(=O)c1ccccc1N(C)S(C)(=O)=O (stereo unspecified)	7.32% (inactive)	
Cc1cccc2c(=O)cc(CSc3ccccc3NC(=O)C(C)C)[nH]c12	-4.09% (inactive)	
Cc1cccc(C)c1-n1ncc(C(=O)NCCCN2CCCCC2)c1C1CCN(C(=O)OC(C)(C)C)CC1	7.41% (inactive)	
COc1ccc(-c2csc(-c3c(N)c(C(=O)c4ccc(OC)c(OC)c4)n4ccccc34)n2)cc1	6.12% (inactive)	
Cc1c(NC(=O)C(C)(C)C)cccc1-c1nc2ccccc2s1		10 µM (active)
O=C(CSc1nc2ccccc2[nH]1)Nc1nc(-c2ccccc2)c(-c2ccccc2)o1	36% (inactive)	
COc1ccccc1N1CCN(c2ccc(=O)n(CC(=O)NCc3ccc(OC(C)C)cc3)n2)CC1	-1.62% (inactive)	
Cc1c(NC(=O)Cc2ccccc2)cccc1-c1nc2cccnc2s1	2.04% (inactive)	
Cc1cccc(NC(=O)Cn2cc(S(=O)(=O)Cc3ccccc3Cl)c3ccccc32)c1	0.404% (inactive)	
O=C(NC1CCCCC1)c1ccc(Cn2c(SCc3ccccc3)nc3cccnc32)cc1	-13.1% (inactive)	
Cc1cc(=O)n(CC(=O)Nc2cccc([N+](=O)[O-])c2)c(-n2nc(C)cc2C)n1	-0.133% (inactive)	
Cc1nc2ccc(S(=O)(=O)N(CC(=O)Nc3ccc(F)cc3)Cc3ccccc3)cc2s1	-15.1% (inactive)	
CCOC(=O)c1c(/N=C/c2cc(C)ccc2O)sc2c1CCC2	6.17% (inactive)	
CCCCC1N2CC3([N+](=O)[O-])CN1CC([N+](=O)[O-])(C2)C3(C)C (stereo unspecified)	-16.9% (inactive)	
Cc1ccc(Cl)cc1NC(=O)CCC(=O)N1CC(C)Sc2ccccc21 (stereo unspecified)	3.24% (inactive)	
O=C(CSc1nccn1Cc1ccc(Cl)cc1)NCc1ccccc1	7.59% (inactive)	
Cc1cccc(-n2ncc(C(=O)N3CCC(C)CC3)c2C2CCN(C(=O)OC(C)(C)C)CC2)c1	2.94% (inactive)	
CCOc1ccccc1C(=O)Nc1ccc(S(=O)(=O)N2CCCCC2c2cccnc2)cc1 (stereo unspecified)	3.25% (inactive)	
Cn1c(=O)c2c(nc(Oc3ccc(C#N)cc3)n2Cc2ccc(Cl)cc2Cl)n(C)c1=O	9.69% (inactive)	
O=C(Nc1ccc(OC(F)(F)F)cc1)C1CCCN(S(=O)(=O)c2ccc(Br)s2)C1 (stereo unspecified)	1.93% (inactive)	

SMILES	activity change, negative = cytotoxicity	Potency
Cc1cc(-c2ccc(C)c(S(=O)(=O)N3c4ccccc4CC3C)c2)on1 (stereo unspecified)	13.3% (inactive)	
O=C(COc1nc2ccccc2nc1N1CCOCC1)NCC(F)(F)F	-4.1% (inactive)	
COc1ccc(CCNC(=O)CN2C(=O)COc3ccc(S(=O)(=O)N4CCCC4)cc32)cc1OC	3.84% (inactive)	
CC(=O)Nc1cc(C(=O)NCc2ccc(F)cc2)ccc1Sc1ccc(F)cc1	-7.84% (inactive)	
CC(C)NC(=S)N1CCN(S(C)(=O)=O)CC1	-2.79% (inactive)	
O=C(NCc1ccccc1)C1CCN(S(=O)(=O)c2ccc3[nH]c(=O)ccc3c2)CC1	2.92% (inactive)	
Cc1ccc2nc3c(cc(C(=O)NC4CCCCC4)c(=N)n3C(C)C)c(=O)n2c1	2.45% (inactive)	
CCOc1ccc(NC(=O)c2cnn(-c3ccccc3)c2-n2cccc2)cc1	60.8% (inactive)	
COc1ccc(OC)c2sc(N3CCN(C(=O)C4COc5ccccc5O4)CC3)nc12 (stereo unspecified)	-3.09% (inactive)	
COc1ccc(C(=O)COC(=O)CCCC(=O)Nc2cc(C(F)(F)F)ccc2Cl)cc1	2.12% (inactive)	
COc1cccc(CNCc2c(C(=O)O)n(Cc3ccc(C)cc3)c3cc(C)ccc23)c1OC	-5.03% (inactive)	
CCOC(=O)CSc1nc2ccc(C)cc2[nH]1	-2.59% (inactive)	
Cc1ccc2[nH]c3c(=O)n(CC(=O)NC(C)C)ncc3c2c1	-1.55% (inactive)	
COc1ccc(CCN2C(=O)C3CC=C(C)CC3C2=O)cc1OC (stereo unspecified)	-0.134% (inactive)	
COC(=O)c1ccc(NC(=O)CSc2nncc3ccc(OC)c(OC)c23)cc1	-6.26% (inactive)	
CCCCOc1ccc(CN2C(=O)C(=O)c3cc(Br)cc(C)c32)cc1OC		35.5 µM (active)
Cc1ccc(-c2nnc(SCC(=O)N/N=C/c3cccs3)n2-c2ccc(C)cc2)cc1	-10.3% (inactive)	
CC(C)Cn1c(C2CC(=O)N(c3ccccc3Cl)C2)nc2ccccc21 (stereo unspecified)	1.17% (inactive)	
CCOC(=O)c1ccc(NC(=O)C2CC(=O)NC(=Nc3ccc(C)c(C)c3)S2)cc1 (stereo unspecified)	-12.3% (inactive)	
CC(=O)c1cccc(NC(=O)CSc2nc3c(c(=O)[nH]2)CCC3)c1	7.62% (inactive)	
CC(C)(C)c1ccc(C(=O)NCC(=O)OCN2C(=O)c3ccccc3C2=O)cc1	-4.46% (inactive)	
Clc1ccc(-n2nnnc2-c2cnc(-c3ccccn3)nc2-c2cccs2)cc1	18% (inactive)	
COC(=O)CSc1ccc2nnc(CCNS(=O)(=O)c3ccc(C)cc3)n2n1	0.172% (inactive)	
CCCN(CCC)c1c([N+](=O)[O-])c(=O)oc2ccccc12	3.8% (inactive)	
O=C(CC1N=C2c3ccccc3N=C(SCc3ccc(F)cc3)N2C1=O)NCc1cccs1 (stereo unspecified)	8.54% (inactive)	
Brc1ccc(-c2noc(-c3ccccc3)n2)o1	-13.7% (inactive)	

SMILES	activity change, negative = cytotoxicity	Potency
COc1ccc2cc(-c3nc(Cl)c4c5c(sc4n3)CC(C)CC5)c(=O)oc2c1 (stereo unspecified)	-0.526% (inactive)	
CCCCn1c(=O)c2oc3ccccc3c2n(CC(=O)Nc2ccccc2OC)c1=O	-9.59% (inactive)	
CCOC(=O)c1c(C)[nH]c(C)c1S(=O)(=O)N1CCC(C(=O)Nc2ccc(C)c(Cl)c2)CC1	-10.5% (inactive)	
O=C(Nc1c2c(nc3ccccc13)CCCC2)c1ccccc1Br	-2.95% (inactive)	
CCCc1nn2c(=O)cc(COC(=O)c3ccc(NC(=O)C(C)Oc4ccccc4)cc3)nc2s1 (stereo unspecified)	-6.2% (inactive)	
CCCC(=O)Nc1cccc(NC(=S)NC(=O)C(C)Oc2ccc(Cl)cc2Cl)c1 (stereo unspecified)	-5.63% (inactive)	
Cc1ccc2[nH]cc(CCCN3C(=O)c4ccccc4C3=O)c2c1	-13.4% (inactive)	
Cc1cc(C)cc(OC(C)C(=O)Nc2nc3c(s2)CCCC3)c1 (stereo unspecified)	7.37% (inactive)	
O=C(NC1CCCCC1)c1ccc2c(c1)N(Cc1ccc(Cl)cc1)C(=O)c1ccccc1S2=O (stereo unspecified)	-5.35% (inactive)	
COc1ccc(NC(=O)Nc2cccc(-c3noc(C)n3)c2)cc1	-14.2% (inactive)	
C/C=C/c1ccc(OCCOc2ccc(C=O)cc2OC)c(OC)c1	-1.57% (inactive)	
COc1ccc(N2CCN(c3cc(C)nc4nncn34)CC2)cc1	0.606% (inactive)	
CC(C)C(OC(=O)c1cccs1)C(=O)NC1CCCCC1 (stereo unspecified)	-5.17% (inactive)	
COc1ccccc1C1C(C(=O)N2CCCCC2)=C(C)Nc2nc3ccccc3n21 (stereo unspecified)	12.2% (inactive)	
Cc1cccc(N2CCN(C3=C(c4ccccc4)C(=O)c4ccccc43)CC2)c1C	4.86% (inactive)	
CCn1c(SCC(=O)Nc2ccc(C)cc2)nc2nc3c(cc2c1=O)CCCC3	-14.2% (inactive)	
O=S(=O)(c1ccc(Br)cc1)c1nnn2c1nc(NC1CCCCCC1)c1sccc12	2.98% (inactive)	
COc1cccc(CNC(=O)C(NS(=O)(=O)c2ccc3nc(C)sc3c2)C(C)C)c1 (stereo unspecified)	-7.22% (inactive)	
COc1cccc(CNC(=O)c2ccc3c(c2)N(Cc2ccc(C(F)(F)F)cc2)C(=O)c2ccccc2S3)c1OC	17.9% (inactive)	
O=C(Cn1cnc2c(oc3ccccc32)c1=O)Nc1ccc(OC(F)(F)F)cc1	-6.42% (inactive)	
C/C(CC(=O)Nc1ccc(Cl)cc1)=N\NC(=O)C(=O)NCCO	-8.76% (inactive)	
COc1ccc(C(=O)Nc2onc3c2CCCC3)cc1		7.94 µM (active)
O=S(=O)(c1ccc(Br)cc1)c1nnn2c1nc(N1CCOCC1)c1sccc12	0.31% (inactive)	
